This note sets out measurements from ChEMBL document CHEMBL1961873, “Compounds: GSK PKIS; Assays: Nanosyn kinase panel” (2012).

The structures appear in SMILES notation.

Experiment [1] concerns the target Tyrosine-protein kinase Fer (Homo sapiens) (UniProt P16591). The conditions noted are these: at 1 µM.
Experiment [2] has as its target Tyrosine-protein kinase Fes/Fps (Homo sapiens) (UniProt P07332). Conditions: at 0.1 µM.
Experiment [3] has the same target. Conditions: at 1 µM.
Experiment [4] concerns the target Fibroblast growth factor receptor 1 (Homo sapiens) (UniProt P11362). The conditions noted are these: at 0.1 µM.
Experiment [5] has the same target. Conditions: at 1 µM.
Experiment [6] concerns the target Fibroblast growth factor receptor 2 (Homo sapiens) (UniProt P21802). Conditions: at 0.1 µM.
For experiment [7] the target is unchanged. The conditions noted are these: at 1 µM.
The target in experiment [8] is Fibroblast growth factor receptor 3 (Homo sapiens) (UniProt P22607). Conditions: at 0.1 µM.
Chain of Fibroblast growth factor receptor 3 (Homo sapiens) (P22607 23-806 limits assumed): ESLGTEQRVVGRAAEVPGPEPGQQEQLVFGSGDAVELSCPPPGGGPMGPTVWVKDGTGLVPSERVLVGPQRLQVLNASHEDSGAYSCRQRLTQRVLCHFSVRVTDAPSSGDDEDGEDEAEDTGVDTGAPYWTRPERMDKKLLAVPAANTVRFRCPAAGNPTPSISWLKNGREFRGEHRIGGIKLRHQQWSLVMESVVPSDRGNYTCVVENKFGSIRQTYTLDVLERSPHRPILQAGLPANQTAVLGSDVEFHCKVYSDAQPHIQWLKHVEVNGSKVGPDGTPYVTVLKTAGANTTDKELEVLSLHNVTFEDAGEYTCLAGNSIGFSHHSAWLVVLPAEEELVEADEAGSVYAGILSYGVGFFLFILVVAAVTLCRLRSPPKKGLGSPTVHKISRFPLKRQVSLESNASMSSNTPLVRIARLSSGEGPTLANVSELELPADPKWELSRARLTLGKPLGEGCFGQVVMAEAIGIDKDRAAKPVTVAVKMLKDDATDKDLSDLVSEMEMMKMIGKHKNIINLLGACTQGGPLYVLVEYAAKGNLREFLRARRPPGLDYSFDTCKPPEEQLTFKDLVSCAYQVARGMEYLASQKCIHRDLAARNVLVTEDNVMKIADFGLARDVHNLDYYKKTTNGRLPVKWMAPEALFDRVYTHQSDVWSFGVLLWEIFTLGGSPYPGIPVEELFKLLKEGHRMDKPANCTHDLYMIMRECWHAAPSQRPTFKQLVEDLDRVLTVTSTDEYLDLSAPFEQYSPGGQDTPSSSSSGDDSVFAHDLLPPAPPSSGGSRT
Experiment [9] has the same target. Conditions: at 1 µM.
The target of experiment [10] is Fibroblast growth factor receptor 4 (Homo sapiens) (UniProt P22455). Conditions: at 0.1 µM.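 Also: values are mean percent inhibition of FGFR4.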
Chain of Fibroblast growth factor receptor 4 (Homo sapiens) (P22455 22-802 limits assumed): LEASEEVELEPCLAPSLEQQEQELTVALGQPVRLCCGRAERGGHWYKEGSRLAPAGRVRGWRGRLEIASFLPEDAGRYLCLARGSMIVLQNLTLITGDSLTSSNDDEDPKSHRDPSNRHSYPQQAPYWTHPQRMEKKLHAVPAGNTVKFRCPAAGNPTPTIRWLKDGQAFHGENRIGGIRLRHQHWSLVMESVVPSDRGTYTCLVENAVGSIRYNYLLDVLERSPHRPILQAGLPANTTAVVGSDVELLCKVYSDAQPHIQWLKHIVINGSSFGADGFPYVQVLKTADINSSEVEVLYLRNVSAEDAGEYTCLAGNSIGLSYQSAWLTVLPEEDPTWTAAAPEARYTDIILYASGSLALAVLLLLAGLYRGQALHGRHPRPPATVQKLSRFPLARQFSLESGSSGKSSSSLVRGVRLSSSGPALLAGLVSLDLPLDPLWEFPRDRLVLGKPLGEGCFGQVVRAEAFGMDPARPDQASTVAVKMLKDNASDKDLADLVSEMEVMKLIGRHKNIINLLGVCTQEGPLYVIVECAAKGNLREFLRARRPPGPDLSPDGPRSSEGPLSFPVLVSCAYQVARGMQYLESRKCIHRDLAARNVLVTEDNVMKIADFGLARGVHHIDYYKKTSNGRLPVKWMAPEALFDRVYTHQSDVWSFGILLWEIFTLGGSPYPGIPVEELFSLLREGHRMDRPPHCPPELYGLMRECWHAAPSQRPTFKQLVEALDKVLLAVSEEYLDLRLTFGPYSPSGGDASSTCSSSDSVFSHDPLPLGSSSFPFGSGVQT

As usually defined, the inhibition is the relative decrease from the control value, in per cent.

Chain of Tyrosine-protein kinase Fer (Homo sapiens) (P16591 whole entry, looked up): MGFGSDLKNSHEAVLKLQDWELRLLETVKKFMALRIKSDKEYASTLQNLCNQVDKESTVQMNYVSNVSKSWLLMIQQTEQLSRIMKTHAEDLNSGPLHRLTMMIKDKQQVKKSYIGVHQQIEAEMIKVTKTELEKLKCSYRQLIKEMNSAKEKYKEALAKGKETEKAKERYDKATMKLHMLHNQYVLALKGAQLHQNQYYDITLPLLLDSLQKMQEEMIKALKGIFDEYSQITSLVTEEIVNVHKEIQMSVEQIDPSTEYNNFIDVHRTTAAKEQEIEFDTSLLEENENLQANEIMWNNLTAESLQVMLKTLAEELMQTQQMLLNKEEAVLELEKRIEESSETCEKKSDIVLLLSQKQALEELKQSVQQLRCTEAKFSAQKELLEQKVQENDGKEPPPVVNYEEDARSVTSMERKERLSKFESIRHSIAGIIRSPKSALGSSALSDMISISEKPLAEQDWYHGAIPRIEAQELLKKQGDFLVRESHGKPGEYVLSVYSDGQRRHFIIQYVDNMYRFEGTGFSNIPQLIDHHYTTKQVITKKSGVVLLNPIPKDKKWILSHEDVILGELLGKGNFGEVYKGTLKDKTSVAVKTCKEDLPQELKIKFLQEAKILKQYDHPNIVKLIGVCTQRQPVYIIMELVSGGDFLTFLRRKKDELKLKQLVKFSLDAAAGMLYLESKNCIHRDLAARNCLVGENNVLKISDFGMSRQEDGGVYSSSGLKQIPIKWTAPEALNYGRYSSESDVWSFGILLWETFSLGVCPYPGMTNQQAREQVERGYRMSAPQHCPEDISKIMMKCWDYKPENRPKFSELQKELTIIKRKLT
Chain of Tyrosine-protein kinase Fes/Fps (Homo sapiens) (P07332 whole entry): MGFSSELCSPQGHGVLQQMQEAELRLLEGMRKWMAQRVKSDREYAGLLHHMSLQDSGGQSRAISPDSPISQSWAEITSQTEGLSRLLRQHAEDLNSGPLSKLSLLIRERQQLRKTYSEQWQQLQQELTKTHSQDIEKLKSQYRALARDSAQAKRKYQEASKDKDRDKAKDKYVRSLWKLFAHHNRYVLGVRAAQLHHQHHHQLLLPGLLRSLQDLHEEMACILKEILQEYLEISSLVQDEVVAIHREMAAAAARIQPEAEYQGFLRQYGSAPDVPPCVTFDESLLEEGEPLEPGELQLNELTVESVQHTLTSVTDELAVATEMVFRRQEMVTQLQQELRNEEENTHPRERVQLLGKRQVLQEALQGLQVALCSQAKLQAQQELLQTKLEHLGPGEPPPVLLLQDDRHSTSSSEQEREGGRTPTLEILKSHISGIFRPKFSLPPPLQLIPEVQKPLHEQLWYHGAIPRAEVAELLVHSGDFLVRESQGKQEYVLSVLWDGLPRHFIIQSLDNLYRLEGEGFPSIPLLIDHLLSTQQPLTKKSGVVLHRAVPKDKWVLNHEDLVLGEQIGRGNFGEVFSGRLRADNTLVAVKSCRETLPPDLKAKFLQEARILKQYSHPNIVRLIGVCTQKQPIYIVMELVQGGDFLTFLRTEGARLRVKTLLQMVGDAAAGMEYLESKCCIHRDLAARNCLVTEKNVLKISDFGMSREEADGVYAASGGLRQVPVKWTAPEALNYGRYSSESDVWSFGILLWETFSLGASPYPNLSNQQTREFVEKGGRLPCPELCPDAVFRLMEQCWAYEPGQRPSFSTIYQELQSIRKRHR
Chain of Fibroblast growth factor receptor 2 (Homo sapiens) (P21802 22-821 limits assumed): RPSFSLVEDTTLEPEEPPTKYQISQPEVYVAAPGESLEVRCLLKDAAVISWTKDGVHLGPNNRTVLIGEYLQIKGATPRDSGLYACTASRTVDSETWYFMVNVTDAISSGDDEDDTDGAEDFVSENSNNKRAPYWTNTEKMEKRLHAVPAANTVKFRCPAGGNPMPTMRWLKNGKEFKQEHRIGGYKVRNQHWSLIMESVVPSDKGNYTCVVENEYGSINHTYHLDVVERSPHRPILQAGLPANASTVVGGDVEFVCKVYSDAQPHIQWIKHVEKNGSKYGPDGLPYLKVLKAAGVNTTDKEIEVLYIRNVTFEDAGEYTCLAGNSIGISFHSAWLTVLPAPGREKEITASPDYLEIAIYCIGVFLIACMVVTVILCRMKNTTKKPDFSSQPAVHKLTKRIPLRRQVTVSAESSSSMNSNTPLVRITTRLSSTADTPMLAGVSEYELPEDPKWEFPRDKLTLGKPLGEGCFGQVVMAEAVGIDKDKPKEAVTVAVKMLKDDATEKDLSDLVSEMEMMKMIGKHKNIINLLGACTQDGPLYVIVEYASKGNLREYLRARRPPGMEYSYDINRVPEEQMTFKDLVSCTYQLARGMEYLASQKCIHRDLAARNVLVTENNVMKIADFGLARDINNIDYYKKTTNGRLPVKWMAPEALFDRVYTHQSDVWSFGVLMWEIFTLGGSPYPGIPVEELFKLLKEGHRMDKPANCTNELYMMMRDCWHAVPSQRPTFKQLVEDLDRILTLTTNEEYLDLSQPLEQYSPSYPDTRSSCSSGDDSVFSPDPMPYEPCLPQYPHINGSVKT
Chain of Fibroblast growth factor receptor 1 (Homo sapiens) (P11362 22-822 limits assumed): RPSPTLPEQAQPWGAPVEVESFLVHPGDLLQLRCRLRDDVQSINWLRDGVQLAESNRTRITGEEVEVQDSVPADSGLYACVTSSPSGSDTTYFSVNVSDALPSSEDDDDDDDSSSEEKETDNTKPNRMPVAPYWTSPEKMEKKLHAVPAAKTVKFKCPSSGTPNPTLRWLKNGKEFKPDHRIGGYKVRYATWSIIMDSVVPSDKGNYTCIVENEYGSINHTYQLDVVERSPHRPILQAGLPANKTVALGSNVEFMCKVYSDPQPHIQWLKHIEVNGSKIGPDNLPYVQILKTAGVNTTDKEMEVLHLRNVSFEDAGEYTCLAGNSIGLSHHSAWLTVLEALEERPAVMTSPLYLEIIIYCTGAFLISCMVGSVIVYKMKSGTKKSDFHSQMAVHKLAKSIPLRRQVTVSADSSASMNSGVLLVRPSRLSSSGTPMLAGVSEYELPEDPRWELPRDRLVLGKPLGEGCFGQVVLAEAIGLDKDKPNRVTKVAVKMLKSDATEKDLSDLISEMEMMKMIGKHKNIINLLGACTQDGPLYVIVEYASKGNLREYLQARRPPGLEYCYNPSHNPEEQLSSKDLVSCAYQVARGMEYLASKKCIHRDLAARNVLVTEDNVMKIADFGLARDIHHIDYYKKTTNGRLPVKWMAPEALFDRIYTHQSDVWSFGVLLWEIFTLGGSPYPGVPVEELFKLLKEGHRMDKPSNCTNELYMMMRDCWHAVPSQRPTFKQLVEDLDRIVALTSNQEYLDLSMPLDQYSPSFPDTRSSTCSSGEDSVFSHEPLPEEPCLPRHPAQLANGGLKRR

Consider `O=C1NC(=O)C(c2cccc(Cl)c2)=C1Nc1ccc(Cl)c(C(=O)O)c1`, for which the inhibition in experiment [1] was found to be 2.51%; in experiment [2] it was 2.13%; in [3] it was 2.52%; in [4] it was 3.46%; in [5] it was 16.2%; in experiment [6], 8.43%. Besides, the inhibition is 20.6% in experiment [7], 6.79% in [8], 24.8% in experiment [9] and -1.89% in experiment [10].
Take `COc1cc2ncn(-c3cc(OCc4cccs4)c(C(N)=O)s3)c2cc1OC`: the inhibition was 12.9% in [1]; 1.87% in experiment [2]; 1.21% in experiment [3]; -3.02% in experiment [4]; 7.33% in experiment [5]; 1.75% in experiment [6]. Further, the inhibition in experiment [7] is 15.3%; in experiment [8] it was 1.72%; in [9] it was 12.4%; in [10] it was -0.52%.
`c1ccc(-c2n[nH]cc2-c2ccnc(-c3ccc(OCCN4CCOCC4)cc3)c2)nc1`: the inhibition in experiment [1] came out at 5.42%; in experiment [2], 0.55%; in experiment [3], 0.54%; in [4], 3.52%; in experiment [5], 5.55%; in experiment [6], 4.12%. The inhibition in [7] was 7.12%; in experiment [8], 3.61%; in experiment [9], 5.31%; in experiment [10] it was 4.68%.
Regarding `NS(=O)(=O)c1ccc(N/N=C2\C(=O)Nc3ccc(C(=O)NCCCn4ccnc4)cc32)cc1`, the inhibition in experiment [2] was 2.9%; in experiment [3], 3.18%; in experiment [4] it was 1.31%; in [5], 4.32%; in experiment [6] it was 3.11%; in experiment [7], 8.85%. The inhibition is 4.75% in [8], 5.37% in experiment [9] and -9.93% in [10].
As for `COc1cc(Nc2ncc3c(C)nc(-c4cccc(Oc5ccccc5)c4)n3n2)cc(OC)c1OC`, the inhibition is 7.1% in [1]; 2.66% in experiment [2]; 3.2% in experiment [3]; 2.41% in [4]; -0.38% in [5]; 0.66% in experiment [6]. For the same compound, the inhibition turned out to be 5.14% in experiment [7], 3.25% in experiment [8], 3.03% in experiment [9] and 1.38% in experiment [10].
As for `NS(=O)(=O)c1ccc(N/N=C2\C(=O)Nc3ccc(-c4cnco4)cc32)cc1`, the inhibition in experiment [1] was 0.94%; in experiment [2], 0.3%; in experiment [3], 0.19%; in experiment [4], -2.98%; in experiment [5] it was 2.6%; in [6], -0.2%. Besides, the inhibition in experiment [7] was 15.2%; in [8] it was -0.63%; in experiment [9] it was 10.1%; in [10], -3.55%.
Regarding `Fc1ccc(-c2ncn(C3CCNCC3)c2-c2ccnc(Oc3ccc(F)c(F)c3)n2)cc1`, the inhibition in experiment [1] is 3.96%; in experiment [2], 2.73%; in [3], 2.2%; in [4], -3.39%; in [5] it was 0.21%; in experiment [6], 0.37%. Besides, the inhibition in experiment [7] was 2.12%; in [8], 0.74%; in [9] it was 2.67%; in [10], -2.57%.
With `COc1cccc(/C=N/Nc2ncnc3c2cnn3-c2cccc(OC)c2)c1`, the inhibition is 3.78% in experiment [1]; 3.43% in experiment [2]; 3.25% in experiment [3]; 4.2% in experiment [4]; 2.4% in experiment [5]; 5.34% in experiment [6]. Besides, the inhibition worked out at 6.12% in [7], 4.59% in experiment [8], 5.11% in experiment [9] and 2.44% in experiment [10].
Turning to `CCC(=O)Nc1ccc(C)c(-c2ccc(C(=O)NCC3CC3)cc2)c1`, the inhibition in experiment [1] was determined as 1.35%; in experiment [2], 3.63%; in experiment [3], 2.61%; in [4], 2.39%; in [5], 4.4%; in experiment [6] it was 3.64%. The inhibition is 5.39% in [7], 2.42% in [8], 2.89% in experiment [9] and 2.19% in experiment [10].
In the case of `Fc1ccc(-c2ncn(C3CCNCC3)c2-c2ccnc(Oc3ccc(Oc4ccccc4)cc3)n2)cc1`, the inhibition in [1] was 5.54%; in experiment [2] it was 3.48%; in experiment [3] it was 4.42%; in experiment [4] it was 6.98%; in experiment [5] it was 2.81%; in [6], 6.96%. For the same compound, the inhibition in experiment [7] is 5.56%; in [8], 7.61%; in experiment [9], 5.27%; in experiment [10] it was -7.37%.
`c1ccc(Oc2ccc(Nc3ncc(-c4ccccc4)o3)cc2)cc1`: the inhibition in experiment [1] is 1.64%; in experiment [2] it was 0.55%; in experiment [3], 0.4%; in experiment [4], -1.76%; in experiment [5], 2.11%; in experiment [6] it was 1.12%. For the same compound, the inhibition is 3.49% in [7], 4.41% in experiment [8], 4.9% in experiment [9] and 2.77% in experiment [10].
Regarding `COC(=O)Nc1nc2ccc(Sc3ccc(NC(=O)Nc4cc(C(F)(F)F)ccc4F)cc3)cc2[nH]1`, the inhibition was 1.11% in experiment [1]; 0.33% in experiment [2]; -0.58% in [3]; -1.07% in experiment [4]; -3.15% in experiment [5]; 0.25% in experiment [6]. Moreover, the inhibition in experiment [7] was determined as 4%; in experiment [8], 2.1%; in experiment [9] it was 2.77%; in experiment [10] it was 3.12%.
With `Cc1ccc(C(=O)NC2CCC2)cc1-c1ccc(C(=O)NCC2CC2)cc1`, the inhibition turned out to be 2.82% in [1]; 2.48% in experiment [2]; 1.75% in experiment [3]; 5.21% in experiment [4]; 0.27% in experiment [5]; 2.36% in experiment [6]. Besides, the inhibition in experiment [7] is 3.31%; in experiment [8], 3.29%; in experiment [9] it was 3.04%; in experiment [10] it was 0.25%.
On to `COc1cc2ncn(-c3cc(OCc4ccccc4C(F)(F)F)c(C(C)=O)s3)c2cc1OC`, for which the inhibition in experiment [1] was found to be 7.96%; in experiment [2] it was 2.84%; in experiment [3] it was 2.74%; in experiment [4], 2.64%; in experiment [5], 2.73%; in experiment [6], 3.27%. The inhibition in experiment [7] was 9.16%; in [8] it was 2.58%; in experiment [9] it was 6.41%; in experiment [10], -0.33%.
With `COc1ccc2cc(-c3c(-c4ccncc4)nc(-c4ccc([S+](C)[O-])cc4C)n3C)ccc2c1` (centres undefined), the inhibition was 3.2% in [1]; -0.52% in [2]; -1.2% in [3]; -0.12% in experiment [4]; 2.93% in experiment [5]; -0.56% in experiment [6]. Besides, the inhibition in [7] came out at 2.09%; in [8], 1.3%; in [9] it was 3.02%; in experiment [10] it was 2.92%.
In the case of `N#Cc1ccc(Oc2nccc(-c3c(-c4ccc(F)cc4)ncn3C3CCNCC3)n2)cc1`, the inhibition is 4.07% in experiment [1]; 4.54% in experiment [2]; 4.03% in experiment [3]; -0.69% in experiment [4]; 5.45% in [5]; 3.13% in experiment [6]. Moreover, the inhibition was 6.84% in experiment [7], 3.14% in experiment [8], 5.22% in experiment [9] and 0.73% in experiment [10].
On to `COc1ccc2ncn(-c3cc(O[C@H](C)c4ccccc4Cl)c(C(N)=O)s3)c2c1`, for which the inhibition in [1] is 3.7%; in [2], 2.74%; in experiment [3], 1.59%; in experiment [4], -0.72%; in experiment [5] it was 4.65%; in experiment [6], -0.16%. Moreover, the inhibition in [7] is 5.18%; in experiment [8], 1.57%; in experiment [9], 4.59%; in experiment [10], -1.86%.
